About 8,600 (12%) of roughly 69,000 compounds showed an effect of 50% or more. The sample as a whole holds a higher share of strong results than the screen did.
tested on: Plasmodium berghei; assay: Screen against P. berghei liver stage (PbLuc), transformed with Luciferase, at 10uM; type: functional, HepG2; conditions: tested at 10 uM

SMILES	INHIBITION
CCn1ncc(S(=O)(=O)NC2(CN3CCOCC3)CCCCC2)c1C	32.8%
Fc1cnc(N2CCCC3(CCN(Cc4ccco4)C3)C2)nc1 (configuration not stated)	-3.88%
CN(CCC(=O)N1CCCC(Cc2cccnc2)C1)Cc1cccnc1 (configuration not stated)	38.2%
CCn1c(CNCC2CCCN2c2cccnn2)nc2ccccc21 (configuration not stated)	-0.113%
CCNC(=O)CCN1CCCC1c1cccc2c1OCCO2 (configuration not stated)	-2.23%
Cc1nc2n(n1)CC(NCc1ccnc(-c3ccccc3)n1)CC2 (configuration not stated)	-15%
O=C(C1CC(F)(F)C1)N1C[C@@H]2CN(Cc3ccoc3)CCO[C@@H]2C1	-35.1%
Cc1c(C(=O)NCCN2C(=O)CCC2=O)sc2ccc(F)cc12	-64.6%
Cn1ncc2c1CCCC2NCc1cccc(OC2CCCC2)c1 (configuration not stated)	50.5%
Cc1cnc(CN(C)C2CCN(CCCc3ccccc3)C2)o1 (configuration not stated)	-9.37%
CC(C)=CCN1CCN(C(=O)c2cc(C(C)C)no2)[C@H]2CS(=O)(=O)C[C@H]21	-7.25%
Cn1ncc2c(NCCOCc3ccccc3)nc(C3CCCC3)nc21	71.2%
CNc1nc(C2CCN(C(=O)CC3CCCC3)C2)nc2c1CN(C)CC2 (configuration not stated)	67.7%
COc1cc(C)cc(OC)c1C(C(=O)O)N(C)Cc1c(C)nn(C)c1C (configuration not stated)	9.56%
CCCC(O)CN1CCC(=O)N(CC2CC2)Cc2cc3c(cc21)OCO3 (configuration not stated)	10.9%
c1cncc(COC[C@H]2CC[C@H]3[C@H](CCN3Cc3cccs3)O2)c1	31.8%
Cc1ccsc1CN1C[C@@H]2COC[C@]2(COCC(=O)N(C)C)C1	-4.32%
Cc1cc(C)c(CNC(=O)NCc2ccc(F)cc2)c(=O)[nH]1	27.6%
CCc1nnc2n1CCN(Cc1cccc3c1OCCO3)C2	50.35%
Cc1ccc(NC(=O)N2CCOC(C(N)=O)C2)cc1C(F)(F)F (configuration not stated)	-14.3%
Cc1cnn(CC2CCCN2C(=O)c2c(C)noc2C)c1 (configuration not stated)	12.7%
Cc1ccsc1C(=O)N(C)Cc1ccncc1	3.1%
CCOc1ccc(CNC(C)c2c(C)nn(C)c2C)cc1 (configuration not stated)	-88.5%

SMILES	INHIBITION
CC(CNC(=O)N(C)Cc1ccco1)N1CCc2sccc2C1 (configuration not stated)	11.4%
Nc1cc(C(=O)N2CCC(Oc3cccc(C(F)(F)F)c3)CC2)ccn1	38.3%
CC(=O)c1cccc(-c2c[nH]c(C)n2)c1	-30.5%
CC(C)[C@H](C)NC1CCN(c2ccc(-c3cscn3)cc2)CC1	81.4%
CCN(c1ccc(C(=O)N2CCC(C(N)=O)CC2)cc1)S(=O)(=O)CC	47.3%
CCc1ccc(C(CNC(=O)c2c(C)noc2C)N(C)C)cc1 (configuration not stated)	58.9%
CC1CCC(NC(=O)c2nn(C)cc2Br)CC1 (configuration not stated)	65.2%
Cc1nccn1-c1ccc(CN2CC3C[C@@H](O)CN3C[C@@H]2C)cc1 (some centres not stated)	-44.8%
O=C(C1=CCCC1)N1C[C@@H]2COC[C@]2(COc2ncccc2F)C1	16.8%
CCN(Cc1ccoc1)C(=O)NC1CCN(CC2CC2)C1 (configuration not stated)	19.3%
CN(CCCO)C(=O)c1ccc2c(c1)nc(N1CC[C@H](O)C1)n2C	-17.7%
CCC(CN1CCN(C)CC1)NC(=O)C1(c2cccc(F)c2)CC1 (configuration not stated)	37.5%
Cc1cc(C)nc(C2CCCN2C(=O)c2cnco2)n1 (configuration not stated)	12.8%
CN(C)CC(=O)N1CCOC2(CCCN(c3ncccc3F)C2)C1 (configuration not stated)	21.8%
COc1cccc(CC(=O)N2Cc3nccn3CC(CN(C)C)C2)c1 (configuration not stated)	40.8%
COCC1CCCN(C(=O)c2ccccc2NCc2cccnc2)C1 (configuration not stated)	18.9%
CC(=O)N1CCCN(C(=O)CN(C)c2ccc(Cl)cn2)CC1	22.8%
Cn1cccc1C(=O)N1C[C@@H]2CCN(c3cccnc3)C[C@@H]2C1	36.9%
COc1nccnc1-c1cc(NC2CCNCC2)nc2[nH]ccc12	-2.69%
Cc1cccc(C)c1NCc1noc(C2CC2)n1	36.3%
Cc1ccoc1C1=NNC(=CN2CCOC(Cn3cccn3)C2)O1 (configuration not stated)	-50.5%
Cc1ccc(CN2CC[C@@]3(O)CCN(S(=O)(=O)N(C)C)C[C@H]3C2)cc1C	-4.95%
CC(C)(NC(=O)c1cnc(-c2ccccc2F)s1)C(N)=O	-8.9%

SMILES	INHIBITION
COc1ccccc1OC1CN(C(=O)CN(C)Cc2ccncc2)C1	-2.04%
CN(C)[C@@H]1CCN(C(=O)Cc2cccs2)[C@H]1Cc1cnn(C)c1	-16.7%
COCCNc1cccc(C2CCCN2)n1 (configuration not stated)	-31%
CCCc1cc(CNc2cc(CCC)nc3ccnn23)on1	53.5%
Cc1cc(C)c2nc(C)cc(C(=O)N3CC(O)CO3)c2c1 (configuration not stated)	22.6%
CCOCCNC(=O)c1cc(COc2cncc(Cl)c2)on1	29%
O=C(Nc1ccccc1OCCc1ccccn1)N1CCOCC1	-98.1%
Cn1cc(CN2C[C@@H]3COC[C@]3(COCC3CC3)C2)cn1	33.1%
O=C(NCC1CCC(c2ccnc3ncnn23)CC1)c1ccccn1 (configuration not stated)	-24.4%
O=C(c1ccco1)N1C[C@H]2CCCN(CC3CC3)[C@H]2C1	25.5%
Cc1nn(C)c(N(C)C)c1CNCC(O)c1ccccc1F (configuration not stated)	25.1%
CN(C)CCO[C@@H]1CC[C@H]2[C@H]1OCCN2C(=O)c1ccc(F)cc1	42.1%
CCN1CCC2(CC1)C(=O)N(c1ccc(C)nc1)CCN2CC(C)C	36.4%
Cc1ccc(CN2CC[C@H]3C[C@@H](c4nc(C5CC5)cs4)O[C@@H]3C2)o1	63.5%
Cc1csc(C(=O)N2CCC(S(C)(=O)=O)C2)c1 (configuration not stated)	12.3%
CN(C)C[C@]12COC[C@H]1CN(Cc1ccc3c(c1)OCO3)C2	28.5%
CNC(=O)CCNC(=O)Nc1cccc(Cl)c1SC(F)F	60.3%
CC(=O)NC(=O)C1(CCCc2ccncc2)CCN1 (configuration not stated)	12.3%
CC(C)(C)CN1CC(COc2ccccc2)Oc2ccncc2S1(=O)=O (configuration not stated)	59.3%
CCc1ccc(C(=O)N2CCN(CCO)CC2)o1	-13.5%
CC(=O)Nc1nc(CS(=O)(=O)CCCc2ccccc2)cs1	-25.2%

— ChEMBL document CHEMBL4513216, “Probing the Open Global Health Chemical Diversity Library for Multistage-Active Starting Points for Next-Generation Antimalarials” (ACS Infect Dis, 2020)
